{"source": "ChEMBL document CHEMBL4513216", "about": "“Probing the Open Global Health Chemical Diversity Library for Multistage-Active Starting Points for Next-Generation Antimalarials” (ACS Infect Dis, 2020)", "note": "Screen size: about 68,000 compounds; about 2,700 (4%) showed an effect of 50% or more. The sample as a whole holds a higher share of strong results than the screen did.", "data": [{"tested_on": "Plasmodium berghei", "experiment": "Screen against P. berghei liver stage (PbLuc), transformed with Luciferase, at 2uM", "assay_type": "functional, HepG2", "settings": "tested at 2 uM", "units": {"INHIBITION": "%"}, "values": [{"smiles": "CCC(C(=O)NCc1csc(N2CCOCC2)n1)n1cccn1", "note": "(stereo not drawn)", "INHIBITION": 17.78}, {"smiles": "Cc1nn(C)c(Cl)c1C1CCCN1C(=O)c1ccc(C(N)=O)cn1", "note": "(stereo not drawn)", "INHIBITION": 68.24}, {"smiles": "O=C(c1cccc2ncccc12)N1CCCC(n2ccnc2)C1", "note": "(stereo not drawn)", "INHIBITION": 43.85}, {"smiles": "CN(Cc1cccc(Cl)c1)S(=O)(=O)N1CCOCC1", "INHIBITION": 50.74}, {"smiles": "CC(C)CN1CCCC1c1cc[nH]n1", "note": "(stereo not drawn)", "INHIBITION": 17.29}, {"smiles": "Cc1ncn(-c2cc(N3CCN(S(C)(=O)=O)CC3)ncn2)c1C", "INHIBITION": 43.28}, {"smiles": "Cc1nn(C)c(C)c1-c1cnc(C2CCCN(S(C)(=O)=O)C2)cn1", "note": "(stereo not drawn)", "INHIBITION": 51.15}, {"smiles": "Cc1nn(Cc2ccc(C(=O)NCCCN3CCOCC3)o2)c(C)c1Cl", "INHIBITION": 32.66}, {"smiles": "O=c1n(Cc2ncccn2)nc(C2CCNCC2)n1-c1ccccc1", "INHIBITION": -0.59}, {"smiles": "CCc1nnc(CN(CC)C(=O)C2CC(=O)N(C(C)(C)C)C2)o1", "note": "(stereo not drawn)", "INHIBITION": 50.86}, {"smiles": "CNc1oc(-c2cc(S(=O)(=O)N3CCCC3)c(C)o2)nc1C#N", "INHIBITION": -49.59}, {"smiles": "CN(C)C(=O)CN1CC=C(c2cnn(Cc3ccccc3)c2)CC1", "INHIBITION": 21.95}, {"smiles": "CCc1nc(C2CCCN(C(=O)C3=NN(C(C)C)C(=O)CC3)C2)no1", "note": "(stereo not drawn)", "INHIBITION": 52.08}, {"smiles": "CCOC(=O)N1CCN(c2nc(NC3CC3)c3ccccc3n2)CC1", "INHIBITION": 27.85}, {"smiles": "Cn1c(=O)oc2cc(Nc3ncc(C#N)cc3Cl)ccc21", "INHIBITION": 53.13}, {"smiles": "O=C(c1ccno1)N1CCCC(c2ncncc2-c2ccncc2)C1", "note": "(stereo not drawn)", "INHIBITION": 6.13}, {"smiles": "Cc1ccccc1C1CCCN1Cc1nc2c(cnn2C)c(=O)[nH]1", "note": "(stereo not drawn)", "INHIBITION": -29.69}, {"smiles": "COCCN1CCCn2cnc(CNC3CCCC3)c2C1", "INHIBITION": -24.29}, {"smiles": "COc1ccc(CN2CC(O)CN(C(=O)c3ccccc3)CC2=O)cc1", "note": "(stereo not drawn)", "INHIBITION": -21.31}, {"smiles": "CCc1nnc2n1CCN(C(=O)c1ccc3[nH]cnc3c1)C2", "INHIBITION": -17.45}, {"smiles": "O[C@@H]1C[C@@H](c2nc(-c3ccc(OC(F)(F)F)cc3)no2)N(CC2CC2)C1", "INHIBITION": 13.92}, {"smiles": "O=C(Nc1ccc(I)cc1C(=O)NCCN1CCOCC1)c1ccco1", "INHIBITION": -54.79}, {"smiles": "Cc1n[nH]c(C)c1NC(=O)CN1CCCC1c1noc(C(C)C)n1", "note": "(stereo not drawn)", "INHIBITION": 15.28}, {"smiles": "Cc1noc(C(C)N2CCN(c3ccc(C#N)cn3)CC2)n1", "note": "(stereo not drawn)", "INHIBITION": 25.35}, {"smiles": "Cc1noc(CNc2ccccc2N2CCCCC2)n1", "INHIBITION": -11.41}, {"smiles": "CS(=O)(=O)c1cccc(C(N)c2ccccc2)c1", "note": "(stereo not drawn)", "INHIBITION": 35.65}, {"smiles": "CN(C)S(=O)(=O)N1C[C@H]2CC[C@@H](C1)N(Cc1ccc3c(c1)OCCO3)C2", "INHIBITION": 8.48}, {"smiles": "O=C(Nc1ccc(F)c(-n2cccc2)c1)NC1(CCO)CCOCC1", "INHIBITION": -13.38}, {"smiles": "O=C(COc1ccccc1)NCCNC(=O)c1scnc1Cl", "INHIBITION": 7.71}, {"smiles": "CCCS(=O)(=O)CCSc1cccc(C#N)c1", "INHIBITION": 32.97}, {"smiles": "COCCNc1nc(NCCc2ccccc2)nc2nccnc12", "INHIBITION": -20.55}, {"smiles": "COC(=O)[C@H]1C[C@@H](O)CCN1S(=O)(=O)c1cc(C)c(Cl)cc1C", "INHIBITION": 26.51}, {"smiles": "Cc1cccnc1NC(=O)N(CCO)Cc1ccsc1", "INHIBITION": 36.95}, {"smiles": "O=C1C(NS(=O)(=O)c2ccc(F)cc2)CCN1Cc1ccccc1", "note": "(stereo not drawn)", "INHIBITION": 38.76}, {"smiles": "CN(C)c1ncccc1CNC(=O)NCc1ccco1", "INHIBITION": 37.15}, {"smiles": "CCSc1ncc(-c2nccn2CCN(C)C)cn1", "INHIBITION": 59.03}, {"smiles": "O=C(NCCNCc1cccc2c1OCCCO2)C1CCCC1", "INHIBITION": 77.72}, {"smiles": "CSc1ccc(C(=O)C2CCCN(C(=O)Cn3cnnn3)C2)cc1", "note": "(stereo not drawn)", "INHIBITION": 41.68}, {"smiles": "CN(Cc1cccc(C(N)=O)c1)CC1CCCN1c1cccnn1", "note": "(stereo not drawn)", "INHIBITION": 15.67}, {"smiles": "O=C(CC1COCCN1)N1CCCN(C2Cc3ccccc3C2)CC1", "note": "(stereo not drawn)", "INHIBITION": 46.02}, {"smiles": "CS(=O)(=O)N1CCC2(CC1)COC(COc1cccnc1)C2", "note": "(stereo not drawn)", "INHIBITION": 19.91}, {"smiles": "COc1cccc(-n2nnc(C(=O)N3CCOC(C)C3)c2C)c1", "note": "(stereo not drawn)", "INHIBITION": 32.64}, {"smiles": "COC(=O)c1ccc(NCc2csc(C)n2)cc1Cl", "INHIBITION": -37.11}, {"smiles": "CC(C)c1nnc2n1CCN(Cc1ccc3c(c1)OCO3)CC2", "INHIBITION": -21.23}, {"smiles": "CC(C)N1CCN(CCn2cnc3c(F)cccc3c2=O)CC1", "INHIBITION": -13.34}, {"smiles": "CCNc1ncc(C(=O)NCc2ccc(F)c(C(F)(F)F)c2)cn1", "INHIBITION": -18.6}, {"smiles": "Cc1ccc(N(C)S(=O)(=O)c2cc(C(=O)O)cs2)cc1", "INHIBITION": -29.54}, {"smiles": "Cc1ccc(CNC(=O)NC(C)Cn2cccn2)cn1", "note": "(stereo not drawn)", "INHIBITION": 49.01}, {"smiles": "c1cc(CN2CCC(Cc3noc(C4CC4)n3)CC2)c2c(c1)OCO2", "INHIBITION": 71.06}, {"smiles": "Cc1nccn1-c1ccc(NC(=O)C2CCCN2CC2CC2)cc1", "note": "(stereo not drawn)", "INHIBITION": 69.67}, {"smiles": "CS(=O)(=O)N1CCO[C@@H]2CCN(C(=O)c3cccs3)CC[C@H]21", "INHIBITION": 51.36}, {"smiles": "O=C(CCc1ccc(Cl)s1)NCc1nnc2n1CCCCC2", "INHIBITION": 58.05}, {"smiles": "CN(Cc1cn2c(n1)CN(Cc1ccc(F)cc1)CC2)Cc1ccco1", "INHIBITION": 9.98}, {"smiles": "Cc1nn2cccnc2c1C(=O)N1CCCC(n2ccnc2)C1", "note": "(stereo not drawn)", "INHIBITION": 28.51}, {"smiles": "Cc1ccc(N2C(=O)N[C@@H]3CCN(C(=O)C4CC4)[C@@H]3C2=O)cc1", "INHIBITION": 56.76}, {"smiles": "Cn1c(N2CCOCC2)nc2cc(C(=O)N3CC(O)CO3)ccc21", "note": "(stereo not drawn)", "INHIBITION": -23.4}, {"smiles": "COCc1nn(C(C)C)c2c1CCN(Cc1ccsc1)C2", "INHIBITION": 23.43}, {"smiles": "CO[C@@H]1CO[C@@]2(CCCN(Cc3nc(C)cs3)C2)C1", "INHIBITION": -61.54}, {"smiles": "O=C(CCCc1nc(C2CC2)no1)N1CCCC(c2ccn[nH]2)C1", "note": "(stereo not drawn)", "INHIBITION": 41.84}, {"smiles": "OCC(CO)Nc1nc(C(F)F)nc2ccccc12", "INHIBITION": -11.32}, {"smiles": "Cc1nn(CCC#N)c(C)c1CCC(=O)N(C)C", "INHIBITION": -57.94}, {"smiles": "CC(C)c1noc(-c2ccc(NCCCN3CCCC(O)C3)nc2)n1", "note": "(stereo not drawn)", "INHIBITION": 22.57}, {"smiles": "Cc1nc(O)cc(CCNC(=O)CN2CCCCCC2)n1", "INHIBITION": 4.12}, {"smiles": "Cc1ccc(C(CNCc2ncc[nH]2)N2CCOCC2)s1", "note": "(stereo not drawn)", "INHIBITION": 6.4}, {"smiles": "CCc1ncnc2c1CCN(S(=O)(=O)c1ccccc1)CC2", "INHIBITION": 5.44}, {"smiles": "COc1ccc(-n2ccc(CNCc3cccc(OC)c3)n2)cc1", "INHIBITION": 28.75}, {"smiles": "CCC[C@@H]1CN(Cc2c[nH]nc2-c2ccc(OC)cc2)C[C@H]1NC(C)=O", "INHIBITION": 42.4}, {"smiles": "CCS(=O)(=O)CCCOc1nc(-c2ccccc2Cl)no1", "INHIBITION": -5.27}]}]}
